# Test results reported in the supplement of paper PMC6555819.
# Key:
# Test in all cases: PBM binding z-score (relative to random genomic background probes); higher = stronger binding; sequences stand for … in GC…GCGATTGACAGCGTAGAATGAAGG
# [1] = system: FXR:RXRa (NR concentration 270 nM, RXRa partner concentration 90 nM)
# How it was run: (§1)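 Scanned fluorescence from custom Agilent 4×180K protein-binding microarrays was regression-normalized. Binding z-scores use random background probes as reference. Ligand-free nuclear receptor dimers were incubated on the arrays for 1 h and detected with antibodies against each partner (one per run).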
# [2] = system: LXRa:RXRa (NR concentration 270 nM, RXRa partner concentration 90 nM)
# How it was run: as §1
# [3] = system: LXRa homodimer (NR concentration 270 nM)
# How it was run: as §1
# [4] = system: LXRb:RXRa (NR concentration 270 nM, RXRa partner concentration 90 nM)
# How it was run: as §1
# [5] = system: LXRb homodimer (NR concentration 270 nM)
# How it was run: as §1
# [6] = system: PPARa:RXRa (NR concentration 270 nM, RXRa partner concentration 90 nM)
# How it was run: as §1
# [7] = system: PPARg:RXRa (NR concentration 180 nM, RXRa partner concentration 90 nM)
# How it was run: as §1
# [8] = system: PPARg:RXRa 270nM:90nM, anti-RXR (NR concentration 270 nM, RXRa partner concentration 90 nM)
# How it was run: as §1
# [9] = system: PPARg:RXRa 30nM:10nM, anti-RXR (NR concentration 30 nM, RXRa partner concentration 10 nM)
# How it was run: as §1
# [10] = system: PPARg:RXRa 90nM:30nM, anti-RXR (NR concentration 90 nM, RXRa partner concentration 30 nM)
# How it was run: as §1
# [11] = system: PPARg:RXRa DBDmut IVT, anti-RXR (DBD mutation: RXRa K156A/R161A, NR concentration 270 nM, RXRa partner concentration 90 nM)
# How it was run: as §1
# [12] = system: PPARg:RXRa IVT, anti-PPARg (NR concentration 270 nM, RXRa partner concentration 90 nM)
# How it was run: as §1
# [13] = system: PPARg DBDmut:RXRa IVT, anti-PPARg (DBD mutation: PPARg1 K132A/R137A, NR concentration 270 nM, RXRa partner concentration 90 nM)
# How it was run: as §1
# [14] = system: PPARg DBDmut IVT, anti-PPARg (DBD mutation: PPARg1 K132A/R137A, NR concentration 270 nM)
# How it was run: as §1
# [15] = system: PPARg homodimer (NR concentration 180 nM)
# How it was run: as §1
# [16] = system: PXR:RXRa (NR concentration 270 nM, RXRa partner concentration 90 nM)
# How it was run: as §1
# [17] = system: PXR homodimer (NR concentration 270 nM)
# How it was run: as §1
# [18] = system: RARa:RXR (NR concentration 270 nM, RXRa partner concentration 90 nM)
# How it was run: as §1
# [19] = system: RARa homodimer (NR concentration 270 nM)
# How it was run: as §1
# [20] = system: RARb:RXRa (NR concentration 270 nM, RXRa partner concentration 90 nM)
# How it was run: as §1
Sequence,PBM binding z-score [1],PBM binding z-score [2],PBM binding z-score [3],PBM binding z-score [4],PBM binding z-score [5],PBM binding z-score [6],PBM binding z-score [7],PBM binding z-score [8],PBM binding z-score [9],PBM binding z-score [10],PBM binding z-score [11],PBM binding z-score [12],PBM binding z-score [13],PBM binding z-score [14],PBM binding z-score [15],PBM binding z-score [16],PBM binding z-score [17],PBM binding z-score [18],PBM binding z-score [19],PBM binding z-score [20]
CCTACTGGGCCAAGGTCATCGATCAGTCAAAGCA,3.48,3.15,0.707,2.74,-0.415,4.23,4.52,4.7,2,4.15,4,4.6,-0.807,-0.598,1.98,3.71,0.25,4.34,0.517,3.65
TCTAGTTGGACACGGAGGTCACACACGACGGGTA,2.81,2.85,2.1,2.85,0.421,3.68,2.46,3.05,3.26,2.88,1.98,2.33,0.713,0.0839,2.38,4.16,1.05,4.39,1.25,3.45
CCGACTGGGGCATAAGGTTACCCTAAGCCAGCCC,0.368,0.99,-0.135,0.439,-1.18,1.6,1.95,3.02,0.838,2.09,2.4,2.69,-0.367,-1.53,-0.0921,0.213,-0.708,1.1,-0.511,1.26
GCTAGTTGGTCAGTAAAAGGTCACACAACGGTCG,3.52,4.37,4.08,4.15,0.685,4.73,3.31,4.38,2.61,4.66,0.826,2.77,0.539,0.321,3.81,5.2,1.19,6.17,2.05,4.43
CGTCCAAGGTCAATGCTAGGTCAGTCAAAGCATT,6.9,5.33,3,4.39,0.815,4.98,4,4.84,1.11,3.32,3.29,3.92,0.558,-0.362,4.74,4.84,1.29,5.75,1.17,5.36
CCGACTGGGGCAAGGTAACCATAACGCACAGCCA,-0.249,-0.173,-0.437,-0.227,-0.817,0.552,1.47,1.14,-0.222,0.712,2.79,2.75,0.115,-0.601,0.0706,-0.546,-0.376,0.0797,0.0514,0.619
ACTAGCAGGACAAGGGTCACTCAAGATTAGTCCG,2.6,3.07,0.432,2.76,0.105,4.3,6.63,6.93,5.71,7.29,0.93,3.2,-0.0211,-0.445,2.71,3.31,0.0433,4.23,0.605,3.47
GGAACGAGGGCAAGGTTGATAGCATCTGTCGACG,0.705,0.414,-0.458,0.32,-0.386,2.82,4.49,5.17,3.62,4.91,3.31,3.93,0.295,-0.611,0.79,0.705,-0.0103,0.822,0.206,2.52
CGAACTAGGTCATCCAGGATAGTGAATACATTGA,4.33,2.51,0.425,2.22,-0.0288,4.87,7.49,6.2,3.48,5.72,7.97,8.31,1.76,1.58,1.43,1.54,0.608,2.18,1.13,3.78
GCAGACAGGTGAAACGCCGGTAACTCAGGGTGGC,-0.365,-0.144,-0.611,-0.313,-0.77,0.601,0.303,-0.0478,-0.502,-0.552,0.72,0.227,-0.163,-1.53,-0.427,-0.468,-0.822,0.0984,-1.03,0.606
GGAACGAGGGCAAAGTTGAGAGCATCTGTCGACG,1.68,1.11,-0.49,1.03,-0.383,4.56,8.2,7.84,7.2,8.99,4.15,4.7,0.813,0.305,0.644,1.42,-0.0151,2.15,-0.358,2.61
CAGCCTAGGTCAGGGACAGTATAGGAGGAACGTT,1.72,1.1,-0.189,0.879,-0.664,2.34,1.26,1.07,0.251,0.563,1.29,1.68,-0.599,-0.73,0.801,0.546,-0.219,1.22,0.00135,3.4
CTTGCTAGGTCATGGTCAGCTAATCTACAGTATG,3.63,2.86,0.466,1.66,-0.00744,3.61,3.05,3.54,1.34,2.35,4.97,4.72,0.897,0.605,1.37,1.45,-0.306,2.48,0.17,3.66
TCTTGTACATCAACAGGAGGTTAAGAAAGATCGA,0.517,1.37,0.452,1.13,0.442,1.16,0.195,1.36,3.01,1.9,1.52,0.927,1.32,1.51,-0.544,0.873,0.161,1.09,0.409,0.66
CGTCAAAGTTTAACTAAGGTAACGTAAAGCACGC,1.47,2.68,0.251,0.825,0.249,1.15,0.797,1.22,0.174,0.65,0.271,1.32,0.6,1.17,0.901,1.45,0.928,1.55,0.858,2.44
ATCTCTAGGGAAAGATAGTTCAGTGAATGCAAAT,-0.0344,0.192,0.0693,0.157,0.479,0.0958,0.337,0.214,0.232,0.358,0.0889,0.274,0.441,0.248,0.581,0.457,0.536,0.402,0.55,0.406
CGTCCAAGGTCAGAGAGGTCTGTGAATGCCGAGT,4.66,3.14,0.0313,2.1,-0.51,3.92,2.27,2.64,0.0649,1.45,2.15,2.25,-0.507,-0.56,2.09,2.96,1.23,3.24,0.529,4.49
CGAACTAGGTCACGAAAGGTCAAAGTCGAATGAC,7.73,8.18,7.39,7.24,2.38,6.49,10.5,8.46,6.75,8.51,8.45,8.7,0.767,1.32,5.63,7.14,3.35,7.72,2.82,5.68
ATACCAAGGTGATCGTAAGGTCGTTGATACTAAC,2.06,1.46,0.729,1.42,-0.157,1.71,0.613,0.737,0.111,0.398,0.558,1.51,0.685,0.646,0.753,2.81,1.42,2.19,0.841,1.55
GAAACAGGGTCAGCTAGAGGCCAGAGTATGGAAA,5.08,2.78,-0.301,2.7,-0.705,4.97,4.24,3.85,0.859,2.72,2.53,3.11,0.33,-0.985,3.56,3.46,-0.0723,4.93,0.262,4.14
ACTATTAGTTGACTGAGGGCAACCGATACGACGC,0.492,0.678,0.199,0.459,0.656,0.506,0.804,0.0428,0.173,0.117,0.524,0.702,1.12,0.733,0.7,1.06,1.3,0.779,0.713,1.41
CGTCCGAGGTCAGCAGGTCAGTGAAAGCGACGTG,6.67,4.61,0.517,3.78,0.00416,5.44,5.32,5.3,1.73,4.16,3.37,4.16,0.747,0.472,4.76,4.43,0.531,5.55,1.59,5.15
TCTCGGAGGACACGAAGGTCACAGCTTTCCAGAG,2.69,2.82,1.52,2.65,-0.279,3.64,1.64,3.1,2.74,2.74,1.84,2.4,0.166,-0.192,2.75,3.96,2.33,3.8,0.474,3.97
CTCGAAAGGTCGTGCTCTGGTGAGTATACCAAAC,4.94,3.65,0.255,3.52,0.0875,4.94,2.33,3.59,0.836,2.12,1.12,1.7,0.0542,0.48,1.41,2.92,-0.238,3.6,0.169,3.86
TCTATTAGTTGAAGGGCAAACGACGAGTCCGTTT,0.768,1.24,0.6,1.3,0.637,1.43,0.285,2.43,3.63,2.94,2.81,0.694,0.606,0.592,1.18,1.25,1.12,1.22,1.02,1.72
CAAATTAGGTCAAAGGTCAAAGTCGAGCCAACCA,8.64,7.33,6.11,7.29,3.55,7.52,14,11.2,13.6,13.7,8.74,8.96,4.97,4,6.21,7.1,2.26,8.95,3.73,5.94
GCTGCTAGGTCAACTGTTGGTCAGCTAAAGCTCG,3.97,2.97,0.182,2.03,0.134,3.61,2.63,3.07,0.511,2.23,5.26,4.32,0.227,-0.586,1.68,1.48,-0.906,2.9,-0.53,4.42
ATCGAGAGGTCGTGAGGTGAGTATACAGAAAGGC,3.73,2.94,0.117,2.25,0.0713,4.03,2.75,2.74,0.76,1.91,0.135,2.04,1.16,0.618,1.02,2.66,0.102,3.54,0.567,3.05
